The nature of assay [1]: qHTS assay to identify small molecule antagonists of the estrogen related receptor signaling pathway with the pleiotropic PPARgamma coactivator (PGC) from Tox21 10K library - cell viability counter screen (AID 1224840; active means well fitted cell-killing curve with a large enough effect in the repeat runs, not every such curve was filed as active; further: nearly all actives have a fitted effect of over 40% in size). The procedure, abridged: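 Cell viability is measured by CellTiter-Fluor fluorescence in PGC/ERR cells that receive compounds after a 6-hour attachment period and are then incubated 17.5 hours at 37 C.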
For orientation: Quantitative high-throughput screening tests each substance at several concentrations.

In assay [2] the target is Thyrotropin receptor (Homo sapiens) (UniProt P16473). The experiment in a line: qHTS assay to identify small molecule agonists of the thyroid stimulating hormone receptor (TSHR) signaling pathway (AID 1224843; calls by dose curve; further: nearly all actives have a fitted effect of over 45% in size). The method, boiled down:
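Compounds are titrated over 15 concentrations, in triplicate, onto TSHR-HEK293 cells seeded at 800/well. Plates sit 30 min at room temperature before cAMP-d2 and anti-cAMP cryptate are added; signal is read after a further hour.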

Assay [3] can be described thus: qHTS assay to identify small molecule agonists of the hypoxia (HIF-1) signaling pathway - cell viability counter screen (AID 1224844; calls by dose curve; further: nearly all actives have a fitted effect of over 50% in size). The procedure, abridged: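 Viability counter screen: HRE-bla ME-180 cells plated 5 hrs before compound addition, treated 17 hrs at 37C and 5% CO2, then CellTiter-Glo added after the FRET reporter read; luminescence after 30 min.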

Assay [4] is described as follows: qHTS assay to identify small molecule agonists of H2AX (AID 1224845; active means well fitted activation curve with a large enough effect in the signal ratio in the repeat runs, not every such curve was filed as active; the % refers to the signal ratio). The method, boiled down:
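Wild-type CHO-K1 cells plated overnight, then exposed 3 hr at 37C to compounds at 15 concentrations (0.76% DMSO). Lysed, then HTRF anti-pH2AX(S139)-cryptate/anti-H2AX-d2 detection after 24 hr at room temperature; emissions 665 and 620 nm.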

Assay [5] is described as follows: qHTS assay to identify small molecule agonists of the hypoxia (HIF-1) signaling pathway (AID 1224846; active means well fitted activation curve with a large enough effect in the signal ratio in the repeat runs, not every such curve was filed as active; the % refers to the signal ratio). The method, boiled down:
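Agonist mode reporter screen. ME-180 cells stably expressing bla under HRE control received test compounds in DMSO for 17 hrs (37C, 5% CO2), and beta-lactamase activity was then detected with the CCF4-AM FRET substrate.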

A short description of assay [6]: qHTS assay to identify small molecule agonists of H2AX - cell viability counter screen (AID 1224847; calls by dose curve; further: top concentration of the series differs between compounds; nearly all actives have a fitted effect of over 30% in size). The procedure, abridged:
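Counter-screen for viability: CellTiter-Glo ATP luminescence read after 3 h compound treatment (15-point titration, 0.76% DMSO final) of CHO-K1 cells at 37C, with 30 min room-temperature reagent incubation.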

Assay [7] is described as follows: qHTS RealTime-Glo MT Cell Viability Assay in HepG2 cells - 24 hour (AID 1224867). Further: nearly all actives have a fitted effect of over 50% in size. The procedure, abridged:
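HepG2 cells were seeded at 600 cells/well together with NanoLuc luciferase and a cell-permeant prosubstrate, preincubated 5 h at 37 C/5% CO2, then pin-dosed with compounds in DMSO. Nonlytic luminescence from viable cells was read at each time point.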

Assay [8] is described as follows: qHTS RealTime-Glo MT Cell Viability Assay in HEK293 cells - 32 hour (AID 1224868). Further: top concentration of the series differs between compounds; nearly all actives have a fitted effect of over 50% in size. The method, boiled down:
(§1)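 HEK293 cells were seeded at 600 cells/well together with NanoLuc luciferase and cell-permeant prosubstrate, preincubated 5 h at 37 C/5% CO2, then given compound in DMSO by pintool. Luminescence from viable-cell prosubstrate reduction was read repeatedly over 40 h.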

Assay [9] in a line: A CellTox Green Cytotoxicity Assay to monitor cytotoxicity in HEK293 cells - 0 hour (AID 1224869). Further: nearly all actives have a fitted effect of over 50% in size. The procedure, abridged: (§2)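 Dead-cell fluorescence measured kinetically: asymmetric cyanine dye, HEK293, 600 cells/well, 5 h settle, 23 nL cpd/DMSO, 37 C, reads 0–40 h every 8 h.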
A short description of assay [10]: qHTS RealTime-Glo MT Cell Viability Assay in HepG2 cells - 40 hour (AID 1224870). Further: nearly all actives have a fitted effect of over 50% in size. The procedure, abridged:
(§3)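 HepG2 cells mixed with RealTime-Glo MT reagents (NanoLuc plus cell-permeant prosubstrate) were seeded at 600 cells/well, incubated 5 h at 37 C/5% CO2, then pinned with compounds in DMSO; nonlytic luminescence tracked viability during 40 h treatment.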

A short description of assay [11]: A CellTox Green Cytotoxicity Assay to monitor cytotoxicity in HEK293 cells - 40 hour (AID 1224871). Further: nearly all actives have a fitted effect of over 45% in size. The method, boiled down:
as §2

Assay [12] can be described thus: qHTS RealTime-Glo MT Cell Viability Assay in HEK293 cells - 16 hour (AID 1224872). The method, boiled down: as §1
Assay [13] can be described thus: qHTS RealTime-Glo MT Cell Viability Assay in HepG2 cells - 8 hour (AID 1224873). Further: nearly all actives have a fitted effect of over 55% in size. The procedure, abridged: as §3
A short description of assay [14]: qHTS RealTime-Glo MT Cell Viability Assay in HEK293 cells - 40 hour (AID 1224874). Further: nearly all actives have a fitted effect of over 50% in size. The following applies: RealTime-Glo luminescence; max response: hits give low values. The method, boiled down:
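600 HEK293 cells per well, dispensed already mixed with RealTime-Glo MT reagents. Compound dosing came 5 h later. The same wells were read for luminescence at 0, 8, 16, 24, 32 and 40 h of exposure at 37 C.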

Assay [15] is described as follows: A CellTox Green Cytotoxicity Assay to monitor cytotoxicity in HEK293 cells - 24 hour (AID 1224875). Further: series mostly up to about 77 µM; nearly all actives have a fitted effect of over 45% in size. The method, boiled down: as §2
Assay [16] can be described thus: qHTS assay to identify small molecule agonists of the estrogen related receptor signaling pathway with the pleiotropic PPARgamma coactivator (PGC) from Tox21 10K library (AID 1224842). Further: nearly all actives have a fitted effect of over 15% in size. The method, boiled down: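 PGC/ERR reporter cells (NTP line) were seeded 2,000 per well, rested 6 h at 37 C/5% CO2, then pin-dosed with compounds in DMSO for 18 h at 37 C; luciferase read by One-Glo luminescence after 30 min at room temperature.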

Assay [17] is described as follows: qHTS assay to identify small molecule antagonists of the estrogen related receptor (ERR) signaling pathway from Tox21 library (AID 1224848). Further: nearly all actives have a fitted effect of over 50% in size. Further: potency means the concentration at half of the fitted maximal effect. The method, boiled down: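 First, 2,000 ERR cells per well were plated and held 6 h at 37 C/5% CO2. Next, compounds in DMSO were pinned in and left 18 h at 37 C. Finally, ONE-Glo was added and luminescence read after 30 min at room temperature.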

Assay [18] in a line: qHTS assay to identify small molecule agonists of the estrogen related receptor (ERR) signaling pathway from Tox21 library (AID 1224849; calls by dose curve; further: nearly all actives have a fitted effect of over 15% in size). The method, boiled down: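 Quantitative HTS in agonist format: NTP ERR cell line, compounds transferred in DMSO after 6 h plating, 18 h incubation at 37 C, ONE-Glo luminescence endpoint.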

Seven molecules from PubChem BioAssay (Tox21) can be followed below.

Values without a mark were called inactive. Records with an inconclusive call do not appear. Calls of active or inactive are those of the source. Unless noted, the call rests on the fitted dose curve; in most records, active means well fitted curve in the direction sought with a large enough effect in the repeat runs; inconclusive means weak or mixed curves; inactive means no such curve, though single readings can be large; an effect the other way counts as inactive or inconclusive.
On the % scale 0 is the no-effect control and ±100 the full control effect.

Sequence of Thyrotropin receptor (Homo sapiens) (P16473 whole entry, looked up): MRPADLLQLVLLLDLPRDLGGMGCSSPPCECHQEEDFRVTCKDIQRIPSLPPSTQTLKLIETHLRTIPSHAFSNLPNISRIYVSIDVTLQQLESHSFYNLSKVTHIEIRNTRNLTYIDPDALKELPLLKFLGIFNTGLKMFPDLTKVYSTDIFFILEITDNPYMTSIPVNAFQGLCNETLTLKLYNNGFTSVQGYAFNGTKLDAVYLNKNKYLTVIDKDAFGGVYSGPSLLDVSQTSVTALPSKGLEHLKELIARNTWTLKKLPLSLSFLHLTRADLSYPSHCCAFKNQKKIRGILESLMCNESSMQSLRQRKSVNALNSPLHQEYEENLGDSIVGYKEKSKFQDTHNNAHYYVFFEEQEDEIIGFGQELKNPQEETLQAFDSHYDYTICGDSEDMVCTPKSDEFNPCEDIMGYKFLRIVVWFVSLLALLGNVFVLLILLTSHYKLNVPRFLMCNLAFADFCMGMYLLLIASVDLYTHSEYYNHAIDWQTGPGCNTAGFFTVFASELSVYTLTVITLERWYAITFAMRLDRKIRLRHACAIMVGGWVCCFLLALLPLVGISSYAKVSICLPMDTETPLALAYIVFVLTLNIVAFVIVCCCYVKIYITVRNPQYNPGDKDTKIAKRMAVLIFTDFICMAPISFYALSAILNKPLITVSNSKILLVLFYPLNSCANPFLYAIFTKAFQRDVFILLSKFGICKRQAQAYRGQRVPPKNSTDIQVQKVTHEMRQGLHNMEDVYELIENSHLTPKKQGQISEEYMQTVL

As to `BrC/C=C/CBr`, the viability change, negative = cytotoxic was 5.69% [at 19 µM] in assay [1] and 2.32% [at 15.8 µM] in assay [13]. Moreover, the figures for the activation in [2] and in [5] were -9.51% [at 19 µM] and -1.18% [at 15.8 µM], respectively. The activity change, negative = cytotoxicity is -5.88% [at 15.8 µM] in assay [3], 1.6% [at 31.6 µM] in assay [6], 3.48% [at 15.8 µM] in assay [7] and 1.42% [at 15.8 µM] in assay [12]. Also, the activation (H2AX phosphorylation) in assay [4] was -0.0482% [at 31.6 µM]. Also, the activity change, negative = cytotoxic in [8] was -0.679% [at 15.8 µM]; in assay [10] it was -1.8% [at 15.8 µM]. Besides, the cytotoxicity in assay [9] is 0.203% [at 15.8 µM]. For the same molecule, in assay [11], the cytotoxicity increase is 1.51% [at 15.8 µM]. Moreover, in [14], the max response was -1.67%. The activity change in assay [15] is 2.67% [at 15.8 µM, hits give high values].

In the case of `CCS(=O)(=O)CCn1c([N+](=O)[O-])cnc1C`, the molecule was classed as inactive in assay [1], in [16], in assay [2], in [3], in [4] and in assay [18]. The outcome in assay [7] and in assay [13] was inactive. The Potency entry in assay [6], in assay [17], in [8], in [11], in assay [12] and in assay [15] was “inactive” throughout. The max response in assay [14] was -0.732%.

For `Cc1nc(C)nc(N2C[C@@H](C)N(c3ccnc([C@@H](C)O)n3)[C@@H](C)C2)n1`, the molecule was classed as inactive in assay [1], in assay [16], in assay [2], in assay [3], in assay [4] and in assay [5]. Also, the molecule was classed as inactive in assay [18], in [7] and in [10]. The Potency entry in assay [6], in assay [8], in assay [9], in assay [11], in assay [12] and in assay [15] was “inactive” throughout. Besides, the Potency in assay [17] was 13.3 µM (active). The max response in [14] was 9.39%.

Take `CN(C1CCCCC1)S(=O)(=O)c1ccccc1N`: the molecule was called inactive in assay [1], in assay [16], in assay [2], in assay [3], in assay [4] and in assay [5]. In addition, the result in [18], in [7], in assay [10] and in [13] was inactive. The Potency result in assay [6], in assay [17], in [9], in [11] and in assay [15] was “inactive” in each case.

For `CCC1Nc2cc(Cl)c(S(N)(=O)=O)cc2S(=O)(=O)N1` (stereo unspecified), the outcome in assay [1], in assay [2], in assay [3], in assay [4], in assay [5] and in [7] was inactive. The result in [10] and in assay [13] was inactive. Also, the Potency entry in assay [6], in assay [8], in assay [9], in assay [11] and in assay [12] was “inactive” each time. For the same molecule, the max response in assay [14] is -2.14%.

As to `C[N+](C)(C)CC(O)CCl` (stereo unspecified), the outcome in [1], in assay [2], in assay [3], in assay [4], in assay [5] and in assay [7] was inactive. Also, the result in assay [10] and in assay [13] was inactive. The Potency entry in assay [6], in assay [8], in [9], in assay [11], in [12] and in assay [15] was “inactive” in each case. For the same molecule, the max response in [14] is -4.6%.

Regarding `CCOC(=O)CC#N`, the molecule was called inactive in [1], in assay [2], in assay [3], in [4], in assay [5] and in [7]. The call in assay [10] and in assay [13] was inactive. Further, the Potency entry in [6], in assay [8], in [9], in assay [11], in [12] and in assay [15] was “inactive” each time. Further, the max response in assay [14] is -0.316%.
